Compound activity as filed in PubChem BioAssay.
Eya2 phos inh: Eya2 (human) phosphatase inhibition; O00167; recombinant Eya2, OMFP fluorescence dephosphorylation (OMFP is methylfluorescein phosphate); Potency, µM (titrated, usually from 76.9 µM), for the others: at the highest dose activity, negative = inhibition, usual class: inhibitors; 330,000 tested, 0.006% active; also: potency is read from the fitted curve at half-maximal effect
Target sequence (O00167 whole entry, looked up): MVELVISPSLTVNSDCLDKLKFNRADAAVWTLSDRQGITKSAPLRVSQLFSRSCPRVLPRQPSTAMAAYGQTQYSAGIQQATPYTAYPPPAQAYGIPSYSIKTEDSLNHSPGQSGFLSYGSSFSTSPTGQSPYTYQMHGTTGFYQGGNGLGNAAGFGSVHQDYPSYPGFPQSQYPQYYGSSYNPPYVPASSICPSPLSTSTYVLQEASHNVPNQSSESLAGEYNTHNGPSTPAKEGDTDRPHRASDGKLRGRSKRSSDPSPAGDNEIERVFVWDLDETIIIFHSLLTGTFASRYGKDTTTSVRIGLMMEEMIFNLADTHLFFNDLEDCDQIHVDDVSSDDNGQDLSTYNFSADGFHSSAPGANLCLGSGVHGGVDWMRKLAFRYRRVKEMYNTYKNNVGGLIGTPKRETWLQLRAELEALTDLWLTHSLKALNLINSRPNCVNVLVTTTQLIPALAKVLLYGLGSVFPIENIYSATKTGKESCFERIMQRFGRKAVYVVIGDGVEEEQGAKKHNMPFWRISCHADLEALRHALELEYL
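Eya2 protein (added as 0.2 uM solution) was preincubated with compound for 10 min at ambient temperature in 50 mM HEPES pH 7.5, 50 mM NaCl, 5 uM MgCl2, 0.05% BSA, 1 mM DTT. OMFP (added at 50 uM) then reacted 10 min; fluorescence read at 485/525 nm.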
CtBP-E1A blk: inhibitors of CtBP/E1A interaction; activity change, % (test concentration not listed); 340,000 tested, 0.49% active; AlphaScreen GST-E1A/His-CtBP binding, 1536-well; hits give low values; in the data active = activity change below about -65%; inconclusive = mostly about -30% to -63%
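In 5 uL wells, 23 nL compound meets equimolar GST-E1A and His-CtBP (5X stock 125 nM each) for 2 h, 37 °C. Beads (5X, 50 ug/mL) then 1 h, 37 °C, dark.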
Six1-Eya2 inh: Six1/Eya2 interaction inhibition; Q15475+O00167; AlphaScreen GST-Six1/His-Eya2 binding, biochemical; hits give low values; activity change, % (no concentration beside the values); 360,000 tested, 0.56% active; AID 651725; in the data active = activity change below about -65%; inconclusive = mostly about -30% to -63%
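Compounds are tested against tagged Six1 and Eya2 proteins bridged by glutathione donor and nickel acceptor beads; after a one-hour incubation at 37 °C without light, AlphaScreen emission is recorded.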
L3MBTL1 inh: L3MBTL1 (human) inhibition; Potency, µM (series often up to 57.1 µM), for the others: at the top dose activity, negative = inhibition, usual class: inhibitors; AID 485360; 230,000 tested, 0.66% active; Q9Y468; AlphaScreen L3MBTL1–H3K9me1 peptide binding; also: potency is read from the fitted curve at half-maximal effect; nearly all actives have a fitted effect of over 60% in size
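Displacement of a biotinylated histone H3(1-15) peptide monomethylated at Lys9 (75 nM) from L3MBTL1 (50 nM) was measured by AlphaScreen after a 30 min room-temperature compound incubation; cefsulodin titration served as intraplate control.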
B2AR arrestin: agonists driving beta-arrestin recruitment to human beta2-adrenergic receptor; Potency, µM (doses to about 46.1 µM), without a hit: top-dose activation, actives largely listed as activators; AID 492947; 330,000 tested, 0.02% active; beta-arrestin recruitment to beta2AR, cell-based reporter;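 also: potency is read from the fitted curve at half-maximal effect; 0% = DMSO controls and full agonism = EC100 isoproterenol or metaproterenol; nearly all actives have a fitted effect of over 65% in size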
* marks the source's active call; other numbers are inactive results; ? = inconclusive; / = no result given; [ ] = dose if it differs, or a comment. Most compounds without a hit are left out; they make up all but 0.9% or so of the library. Unless noted, calls follow the shape of the dose curve; as a rule, active = well fitted curve in the direction sought with a large enough effect; inconclusive = small, poorly fitted or top-dose-only effect, or another doubt; inactive = no such curve, though single readings can be large; an effect the other way counts as inactive or inconclusive. Unless noted, % is scaled to controls: 0 for no effect and ±100 for the full control effect.

SMILES | Eya2 phos inh | CtBP-E1A blk | Six1-Eya2 inh | L3MBTL1 inh | B2AR arrestin
O=C(Nc1nnc(SCc2ccc(F)cc2)s1)c1ccccn1 | -7.9% | -95.5* | -90.2* | / | 5.9%
O=C(N/N=C/c1cc(Br)cc(Cl)c1O)c1ccc2c(c1)OCO2 | / | -83.2* | -80.8* | / | /
O=C1/C(=C/c2ccco2)CCC1C1CCCC1 (stereo unspecified) | -8.3% | 5.4 | 3.6 | / | -0.1%
Cc1nnc(NC(=O)CSc2nnc(CC(=O)Nc3ccccc3C)n2C)s1 | -3.1% | -1.0 | -3.7 | / | 0.0%
Cc1nn(-c2nccs2)c2c1C(=O)CC(C)(C)C2Br (stereo unspecified) | / | 4.6 | 0.6 | / | /
Cn1c(=S)c2[nH]c(SCCN3CCCC3)nc2n(C)c1=O | -22.1% | / | -12.7 | / | 15.8µM*
COc1cc(C(=O)N(C(C)C)C2CCCCC2)cc(OC)c1OC | / | 1.2 | 4.4 | / | /
CCOC(=O)C1=C(Nc2ccc(OC)cc2)C(N)=NC1=N | / | 5.2 | -12.9 | / | /
O=C(Nc1nc2ccccc2s1)c1cnccn1 | -16.0% | 8.9 | -7.8 | / | -0.2%
O=C(Cn1cncn1)N/N=C/c1ccccc1O | -10.5% | -94.5* | -85.4* | / | -0.8%
COc1ccc(S(=O)(=O)c2c(N)n(Cc3ccco3)c3nc4ccccc4nc23)cc1 | 2.8% | -18.3 | ? | 28.2µM* | -0.8%
CCOc1cccc(CNc2ccc(O)cc2)c1OCc1ccccc1Cl | -25.4% | ? | -24.1 | 39.8µM* | ?
CC(=NNC(=S)Nc1ccccc1)c1ccccn1 | / | ? | -89.0* | / | /
COc1c(O)cccc1/C=N/NC(=O)Cn1ccnc1C | 4.5% | / | -92.5* | ? | 0.3%
CC1=CN2C(=N)/C(=C/c3ccco3)C(=O)N=C2S1 | 2.6% | -23.2 | -22.6 | -8.0% | 3.2%
NC(N)=N/N=C/c1ccc(OCc2ccccc2Cl)cc1 | 35.5µM* | -1.0 | -13.4 | 0.0% | 0.3%
C#CCOCCOCCOCCNc1nc(N2CCN(C(=O)CCCCCCCCCCNC(=O)[C@H]([C@@H](C)CC)n3cc(CCCCCN)nn3)CC2)nc(N2CCN(C(=O)CCCCCCCCCCNC(=O)[C@@H]([C@H](C)CC)n3cc(CCCCCN)nn3)CC2)n1 | 28.2µM* | / | / | -10.5% | 0.1%
Nc1ccc2cccc(O)c2c1 | / | -28.2 | -27.2 | / | /
Oc1ccccc1C=NNC(=S)NC1CC2C=CC1C2 (stereo unspecified) | / | ? | -77.2* | / | /
Cc1nn(-c2ccccc2)c(C)c1/C=C/C(=O)OCC(=O)NC1CCS(=O)(=O)C1 (stereo unspecified) | 8.6% | -75.0* | -2.6 | / | 0.3%
CC(C)N(C(=O)COC(=O)[C@@H]1CC(O)CN1S(=O)(=O)c1ccc(C(C)(C)C)cc1)C(C)C (stereo partly specified) | 4.2% | 4.8 | 6.5 | ? | 0.0%
Cc1ccc(CNc2ccc(O)cc2)cc1 | -4.4% | ? | -25.9 | 25.1µM* | ?
O[C@@H]1C[C@H](c2ccc(Cl)cc2)N(Cc2cccs2)C[C@H]1n1cc(C2CC2)nn1 | / | 5.8 | 2.9 | / | /
CN(C)C(=O)CCc1ccc2c3c([nH]c2c1)[C@]1(CCc2ccccc2)[C@@H](C(=O)N2CCCCC2)C[C@H](CC(=O)NC(C)(C)C)C(=O)N1CC3 | -1.9% | -12.4 | -3.8 | 11.3% | -0.1%
Cc1cccc(C)c1NC(=O)CN(C)C(=O)c1cccc(-n2cccc2)c1 | 3.0% | 10.1 | -14.9 | 28.2µM* | 0.1%
COc1cccc(/C=N/NC(=S)Nc2cccc(S(=O)(=O)N(C)C)c2)c1 | -4.7% | -12.7 | -4.3 | / | 17.8µM*
CCOC(=O)C1Nc2ccc(C(=O)O)cc2C2C=CCC12 (stereo unspecified) | -10.8% | -21.9 | ? | -8.3%[2.29 µM] | -1.1%
O=C(O)C1Nc2c(C(=O)N3CCOCC3)cccc2C2C=CCC12 (stereo unspecified) | 12.8% | -29.3 | -73.8* | 3.55µM* | -0.4%
COc1ccccc1N1CCCSC1=Nc1ccccc1 | / | 2.9 | -13.9 | / | /
O=C(O)c1ccccc1C=NNc1ccccn1 | / | -17.4 | 1.3 | / | /
